KCNQ2 inh: inhibitors of rat KCNQ2 potassium channel; B-score at 10 µM; O88943; CHO-K1 KCNQ2, FluxOR thallium flux, 20 min; stronger effect = lower value; 310,000 tested, 1.1% active;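 active = fluorescence ratio B-score at most minus 3 library SDs, with starting brightness B-score within 2 library SDs, cut at about -5.5 in these data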
KCNQ2 enhance: enhances the rat KCNQ2 potassium channel | 310,000 tested, 0.54% active | B-score at 10 µM | CHO-K1 KCNQ2, FluxOR thallium flux fluorescence; stronger effect = higher value;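 active = fluorescence ratio B-score at least 3 SD of library B-scores, with initial fluorescence B-score within 3 of them, cut at about 5.3 in these data; same plate scores as AID 2156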;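 also: B-score of peak minus minimum over baseline fluorescence ratio after K+ and Tl+ stimulus; positive B-score means potentiation of KCNQ2 with more thallium influx and brighter signal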
Kir21 confirm: confirmation of mouse Kir2.1 potassium channel inhibitors; Kir2.1-expressing cells, FluxOR thallium flux fluorescence; stronger effect = lower value; AID 2032; Tl flux remaining, % of negative control (stronger effect = lower value), % at 10 µM; 2,300 tested, 41% active; shares compounds with KCNQ2 enhance;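 active = Primary-screen hit whose thallium flux fell at least 3 control SD below untreated wells in both duplicates, with normal baseline fluorescence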
Target sequence (P35561 whole entry, looked up): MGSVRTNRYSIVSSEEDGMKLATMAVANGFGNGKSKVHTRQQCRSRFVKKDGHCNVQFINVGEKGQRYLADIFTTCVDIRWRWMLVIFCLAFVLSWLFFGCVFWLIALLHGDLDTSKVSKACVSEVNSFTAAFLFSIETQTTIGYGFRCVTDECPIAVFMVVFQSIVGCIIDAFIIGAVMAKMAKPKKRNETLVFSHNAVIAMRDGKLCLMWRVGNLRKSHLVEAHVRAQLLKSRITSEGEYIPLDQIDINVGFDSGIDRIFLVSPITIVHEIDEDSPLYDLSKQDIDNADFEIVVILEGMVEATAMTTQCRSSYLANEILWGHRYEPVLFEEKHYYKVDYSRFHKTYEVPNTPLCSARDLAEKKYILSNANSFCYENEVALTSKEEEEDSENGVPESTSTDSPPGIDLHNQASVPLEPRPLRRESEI
HEK293 Tl flux: alters thallium flux in parental HEK293 cells, Kir2.1 counter-screen; 2,300 tested, 19% active; shares compounds with KCNQ2 enhance; FluxOR thallium flux fluorescence; 0% = unstimulated blank wells; FluxOR signal as % of negative control (100 = no effect), % at 10 µM;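 active = dye signal at least 3 control SD above or below untreated wells in both duplicates, raw fluorescence within 3, either direction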;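 also: percent is based on the flux ratio of peak minus minimum fluorescence over baseline F0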
CHO-K1 ctr: counter-screen for KCNQ2 potentiators: effect in parental CHO-K1 cells. shares compounds with KCNQ2 enhance. FluxOR thallium flux fluorescence; zero = vehicle mean+3SD, 100% = vehicle-minus-blank window. activity increase over 3SD of controls, % at 10 µM. 1,200 tested, 43% active. AID 2282;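 active = signal rise of at least 3 SD above the untreated control mean, in both duplicate wells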;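 also: counter screen of KCNQ2 potentiator hits so any rise reflects channel-independent effects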
KCNQ1 pot spec: tests whether KCNQ2 potentiators also act on human KCNQ1. shares compounds with KCNQ2 enhance. CHO KCNQ1 stable, FluxOR thallium flux fluorescence; beyond 3SD, as % of vehicle-control signal. activation over 3SD threshold, % at 10 µM. 1,200 tested, 28% active;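 active = fluorescence ratio rise of at least 3 SD of vehicle wells above their mean, in both replicate wells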
KCNQ2 pot confirm: rat KCNQ2 channel potentiator confirmation. CHO-KCNQ2 cells, FluxOR thallium flux fluorescence. potentiation, less the hit threshold, % at 10 µM. shares compounds with KCNQ2 enhance. 1,200 tested, 68% active;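 active = fluorescence ratio rising 3 SD or more over the vehicle control mean in both replicates, plus primary screen hit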;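 also: peak minus minimum thallium fluorescence divided by baseline after K/Tl stimulus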
Kir2-1 sel: tests whether KCNQ2 potentiators also affect mouse Kir2.1; shares compounds with KCNQ2 enhance; HEK293 Kir2.1, FluxOR thallium flux fluorescence; activity over 3SD threshold, % at 10 µM; 1,200 tested, 2% active; AID 2345;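 active = fluorescence ratio rise of at least 3 SD above the vehicle-control mean, seen in both replicates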
KCNQ2 W236L MoA: KCNQ2 potentiators acting on retigabine-insensitive rat KCNQ2 W236L mutant; shares compounds with KCNQ2 enhance; CHO KCNQ2-W236L, automated patch clamp current; current increase over 3SD of negative controls (%), stronger effect = higher value, % at 25 µM; 940 tested, 10% active;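 active = current increase at least 3 SD of the untreated controls above them in both duplicate recordings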
Of the large screens only hits and unclear results are named; the others gave an inactive call (follow-up assays come after a bar, where shown). Sampled rows, rich in hits. Any-hit rate of the full collection: about 1.6%.

CCOC(=O)c1c(N/N=C/c2ccncc2)n[nH]c1C	none
Fc1ccc(-n2cc(-c3ccccc3)c3c(=S)nc[nH]c32)cc1	KCNQ2 enhance 6.36 | Kir21 confirm inactive | HEK293 Tl flux 182.5% | CHO-K1 ctr inactive | KCNQ1 pot spec inactive | KCNQ2 pot confirm 7.9 | Kir2-1 sel inactive | KCNQ2 W236L MoA inactive
Cc1cc(NC(=O)CSc2nc(CC(C)(C)C)nc3c2c(=O)n(C)c(=O)n3C)no1	none (no result: KCNQ2 enhance) | Kir21 confirm inactive | HEK293 Tl flux inactive
CCc1cc(/C(Cc2ccccn2)=N\O)c(O)cc1O	none (no result: KCNQ2 enhance)
CCCN(c1nc(C)cc(OC)n1)S(=O)(=O)c1ccccc1	none (no result: KCNQ2 enhance) | Kir21 confirm 50% | HEK293 Tl flux inactive
C/C(CCN1CCc2nc(-c3ccccc3)c(-c3ccccc3)cc2C1)=N\O[C@@H](C)c1cc(-c2c(C)cc(C)cc2C)no1	none (no result: KCNQ2 enhance)
CCc1nc(SCC(=O)N2CCC(C)CC2)c2c(=O)n(C)c(=O)n(C)c2n1	KCNQ2 enhance 15.6 | Kir21 confirm inactive | HEK293 Tl flux inactive | CHO-K1 ctr inactive | KCNQ1 pot spec inactive | KCNQ2 pot confirm 81.2 | Kir2-1 sel inactive | KCNQ2 W236L MoA inactive
COc1ccc(S(=O)(=O)Nc2ccccc2-c2nc3ccccc3[nH]c2=O)cc1	none
COc1ccccc1NC(=O)NCCN1CCN(c2cccc(Cl)c2)CC1	none (no result: KCNQ2 enhance)
CCCCc1ccc(NC(=O)CC(C)C)cc1	KCNQ2 enhance 7.4 | Kir21 confirm inactive | HEK293 Tl flux 280% | CHO-K1 ctr inactive | KCNQ1 pot spec inactive | KCNQ2 pot confirm 94 | Kir2-1 sel inactive | KCNQ2 W236L MoA inactive
CC1=CC(C)(C)N(C(=O)CNC2CCCCC2)c2cc(C)ccc21	none (no result: KCNQ2 enhance) | Kir21 confirm 50% | HEK293 Tl flux inactive
CC(NC(=O)c1ccc(F)cc1)C1CC2CCC1C2 (stereo not drawn)	none (no result: KCNQ2 enhance)
COc1ccccc1C(=O)NC(=O)CSc1nnc(C)s1	none (no result: KCNQ2 enhance)
CC1CCCCN1C(=O)C1CCCCN1S(=O)(=O)c1cccc([N+](=O)[O-])c1 (stereo not drawn)	none (no result: KCNQ2 enhance)
CC(=O)Nc1ccc(NC(=O)C(C)OC(=O)C2CCN(S(=O)(=O)c3cccs3)CC2)cc1 (stereo not drawn)	none
S=C1NC[C@H](c2ccccc2)N1CCCCC1CCCCC1	none
CN(Cc1ccccc1)C(=O)Cn1c(=O)c2cccn2c2cccnc21	none (no result: KCNQ2 enhance)
c1ccc(Nc2nc(-c3ccccn3)cs2)cc1	none
O=C(OCc1nnc(-c2ccccc2)o1)c1cccc(-n2cnnn2)c1	none
CCOc1ccc(S(=O)(=O)NCCC(=O)NCC2(N3CCCCC3)CCCCC2)cc1	none
O=C(NNC(=S)Nc1ccccc1C(F)(F)F)c1ccc(Br)o1	none
COc1ccc(OC)c(NC(=O)C(=O)NNC(=O)C23CC4CC(CC(C4)C2)C3)c1	KCNQ2 enhance 8.7 | Kir21 confirm inactive | HEK293 Tl flux 272% | CHO-K1 ctr inactive | KCNQ1 pot spec inactive | KCNQ2 pot confirm 7.5 | Kir2-1 sel inactive | KCNQ2 W236L MoA inactive
O=C(Nc1c(-c2ccccc2)nc2ccccn12)c1ccco1	none
COc1ccccc1C(=O)C1CCCN(C(=O)c2cnn(C(C)C)c2)C1 (stereo not drawn)	none
Cc1cccc(NC(=O)CCS(=O)(=O)c2ccc3c(c2)NC(=O)CS3)n1	none (no result: KCNQ2 enhance)
CCCCCCn1c(C(C)NC(=O)c2ccco2)nc2ccccc21 (stereo not drawn)	KCNQ2 inh -6.2 | Kir21 confirm 54% | HEK293 Tl flux inactive
C=CCn1c(SCc2ccc(Br)cc2F)nc2cc(C(=O)O)ccc2c1=O	KCNQ2 enhance 5.35 | Kir21 confirm inactive | HEK293 Tl flux inactive | CHO-K1 ctr inactive | KCNQ1 pot spec inactive | KCNQ2 pot confirm inactive | Kir2-1 sel inactive | KCNQ2 W236L MoA inactive
O=C(O)c1ccccc1C(=O)Nc1ccccc1	none

Bioassay records deposited in PubChem by Johns Hopkins Ion Channel Center.
